# Assay results from PubChem BioAssay AID1851 (National Center for Advancing Translational Sciences (NCATS), 2009).
# Among all 16,000 compounds or so, about 5,800 (36%) were called active. Another 23% or so got no clear call; they are omitted. The list shows a part of the results. A number with no mark means an inactive call. Calls follow the shape of the dose curve; as a rule, active = well fitted curve in the direction sought with a large enough effect; inconclusive = small, poorly fitted or top-dose-only effect, or effect the other way; inactive = no such curve, though single readings can be large or run the other way.
# Biological target: Cytochrome P450 2C19 (Homo sapiens) (UniProt P33261)
# Sequence (P33261 whole entry, looked up): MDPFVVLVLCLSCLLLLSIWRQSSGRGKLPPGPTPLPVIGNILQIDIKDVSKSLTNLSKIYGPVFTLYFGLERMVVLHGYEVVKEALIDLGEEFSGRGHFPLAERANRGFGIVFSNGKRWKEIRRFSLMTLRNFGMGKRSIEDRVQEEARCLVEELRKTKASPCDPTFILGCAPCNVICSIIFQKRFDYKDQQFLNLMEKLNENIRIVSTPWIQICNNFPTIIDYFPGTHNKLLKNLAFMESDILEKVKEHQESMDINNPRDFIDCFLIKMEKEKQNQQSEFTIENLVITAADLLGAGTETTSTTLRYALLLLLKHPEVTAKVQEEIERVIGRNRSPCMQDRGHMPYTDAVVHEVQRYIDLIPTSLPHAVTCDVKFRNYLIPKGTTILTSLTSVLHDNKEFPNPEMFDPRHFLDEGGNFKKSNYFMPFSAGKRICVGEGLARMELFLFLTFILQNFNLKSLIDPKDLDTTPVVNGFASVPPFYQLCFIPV
# Test: Cytochrome panel assay with activity outcomes
# Settings: recombinant CYP, pro-luciferin dealkylation, luminescence, p450-cyp2c19; series mostly up to 57.1 µM; activity, negative = inhibition: at the top concentration
# % is scaled to controls: 0 for no effect and ±100 for the full control effect.
Compound,"activity, negative = inhibition",AC50
CC(C)CN1CCC2(CC1)CCN(C(=O)c1csnn1)CC2,-18%,
O=C(c1cnccn1)N1CCC2(CCCN(c3ncccn3)C2)CC1,-29.3%,
CC1CC2(CCCCC2)N2C(=O)C(=O)c3cccc1c32 (centres undefined),,2.82 µM (active)
COCCOC(=O)C1=C(C)NC(=O)N(C(C)=O)C1c1ccc(Cl)cc1 (centres undefined),,3.55 µM (active)
C=CCSc1ccsc1C(=O)O,-21.7%,
CCOc1ccc(NC(=S)N(Cc2ccc(Cl)cc2)Cc2ccco2)cc1,,7.94 µM (active)
COc1ccc2[nH]cc(CCNc3ccnc(-c4ccccc4C(F)(F)F)n3)c2c1,,25.1 µM (active)
COC(=O)c1ccc(Oc2cc(C)nc(-n3nc(C)cc3C)n2)cc1,,7.94 µM (active)
CC(C)(CO[C@H]1C[C@H]2CC[C@@]1(C)C2(C)C)[N+](=O)[O-],12.6% [at 11.4 µM],
Cn1cccc1C(=O)N1CCC2(CCCN(Cc3ccc(C#N)cc3)C2)CC1,-32.2%,
COc1cccc(-c2nnc3n2N=C(C(C)(C)C)CS3)c1,,2.82 µM (active)
CCOC(=O)C1=C(C)NC(=S)NC1c1cccc(O)c1 (centres undefined),,25.1 µM (active)
Cc1ccc(C(C(=O)NCc2ccco2)N(C(=O)CNC(=O)c2cccs2)c2ccc(C)cc2C)cc1 (centres undefined),,1.12 µM (active)
CCCSc1nc(SCC(=O)NCc2ccccc2)c2c3c(sc2n1)COC(C)(CC)C3 (centres undefined),,11.2 µM (active)
C[C@H]1COC(=O)[C@H](Cc2ccccc2)NC(=O)[C@@H](C)COC(=O)[C@H](Cc2ccccc2)NC1=O,-17.3% [at 11.4 µM],
N[C@H](Cn1ccc(=O)n(Cc2ccccc2C(=O)O)c1=O)C(=O)O,-24.5%,
Cc1ccccc1C(=O)Nc1cccc(NC(=S)NC(=O)c2cccs2)c1,,3.55 µM (active)
COc1cccc(NC(=O)C2c3cc(OC)c(OC)cc3C(=O)N(C)C2c2cccnc2)c1 (centres undefined),-18.3%,
COc1cc2c(cc1OC)C(C(=O)N1CCN(c3ccccn3)CC1)C(c1cccs1)N(C)C2=O (centres undefined),-24.5%,
O=C(CCc1ccc(S(=O)(=O)NC2CCCCC2)cc1)N(Cc1ccccc1)Cc1ccccc1,,1.41 µM (active)
COCC(=O)N1CCC2(CC1)CCN(C(=O)Nc1ccc(OC)cc1)CC2,-5.31%,
CS(=O)(=O)Nc1cccc(-c2nc(Nc3ccncc3)c3ccccc3n2)c1,,5.01 µM (active)
Cc1cc(C)cc(N(CC(=O)NCCSc2ccccn2)S(=O)(=O)c2ccccc2)c1,,2.24 µM (active)
Nc1nc(-c2ccccc2)cc(-c2ccccc2O)n1,,10 µM (active)

Compound,"activity, negative = inhibition",AC50
C/C(=N\N1CCN(C2c3ccccc3-c3ccccc32)CC1)c1cccnc1,,4.47 µM (active)
Cc1nc2c(OCc3ccccc3)cccn2c1CC#N,-11.3%,
O=C(Nc1ccc(-c2nc3ccccc3o2)cc1)c1ccc(N2CCOCC2)c([N+](=O)[O-])c1,,5.01 µM (active)
C[C@@]12C[C@H](O)[C@@H]3[C@H](CCC4=CC(=O)CC[C@]43C)[C@H]1CC[C@@H]2c1csc(N)n1,,3.98 µM (active)
O=C(O)[C@@H](c1ccccc1)[C@@H](C(=O)O)c1ccccc1,8.57% [at 11.4 µM],
CCCOc1ccc(C(=O)CCNc2ccc(C)c(Cl)c2)cc1,,0.398 µM (active)
CN(C)CC/C=C1\c2ccccc2CSc2ccccc21,-12.9% [at 25.6 µM],
CC(=O)Nc1c(I)c(C(=O)N[C@H]2[C@@H](O)[C@H](O)[C@H](CO)O[C@@H]2O)c(I)c(N(C)C(C)=O)c1I,12.2% [at 25.6 µM],
CCCCC1CC(/C(C)=N/NC(N)=O)OC1=O (centres undefined),-23%,
CCn1c(O)c(/C=C2\C=Nc3ccccc32)sc1=Nc1ccc(C)cc1,,2 µM (active)
c1ccc(SC(Sc2ccccc2)c2ccc3c(c2)OCO3)cc1,,0.0316 µM (active)
COc1ccc(OC)c(S(=O)(=O)N2CCC(C(=O)Nc3ccc(C)c(C)c3)CC2)c1,,14.1 µM (active)
Nc1ccc(S(=O)(=O)Nc2ncccn2)cc1,25.6% [at 25.6 µM],
COc1ccccc1C1=NOC(COC(=O)c2ccc3ccccc3n2)C1 (centres undefined),,15.8 µM (active)
Cn1cc(-c2nc3cncnc3n(Cc3ccc(F)cc3)c2=O)c2ccccc21,-2.82%,
CC(C)(C)c1ccc(C(=O)N2CCC(C(=O)NCCC3=CCCCC3)CC2)cc1,,15.8 µM (active)
CC(=O)N1N=C(c2cccc([N+](=O)[O-])c2)OC1c1ccccc1Cl (centres undefined),,2.82 µM (active)
COC(=O)N1CCC2(CC1)CN(c1ccccn1)C2,-43.9%,
CCNc1ncc2nc(C)c(=O)n(C3CC3)c2n1,-22.7%,
O=C(N/N=C1/C[C@@H](O)[C@@H](O)[C@@H]2[C@H]3C(=O)N(c4ccc(F)cc4F)C(=O)[C@@H]3CC[C@@H]12)OCc1ccccc1,-16.8% [at 11.4 µM],
O=C(O)CCCCCCCC(=O)O,14.9%,
C=CCn1c(SCC(=O)Nc2c(C)n(C)n(-c3ccccc3)c2=O)nc2sc(C)c(-c3ccccc3)c2c1=O,,15.8 µM (active)
O=C(Nc1nnc(SCc2ccc(Cl)cc2)s1)c1ccco1,,4.47 µM (active)
CC1=NN(c2ccc(F)cc2)C(=O)C1C(c1cccc(O)c1)c1c(C)[nH]n(-c2ccc(F)cc2)c1=O (centres undefined),,17.8 µM (active)

Compound,"activity, negative = inhibition",AC50
COc1cc(Cl)c(CC(=O)c2c[nH]c3ccccc23)cc1OC,,1 µM (active)
Clc1ccc(CSc2ncnc3c2ncn3[C@@H]2CCCCO2)cc1,-40.6% [at 11.4 µM],
O=C1Nc2ccc(F)cc2C12Nc1ccccc1-c1nnc(SCc3ccccc3F)nc1O2 (centres undefined),,4.47 µM (active)
O=C(/C=C/c1ccc(Br)cc1)NC1CCCCCC1,-28.3%,
CC(=O)ON(C(C)=O)S(=O)(=O)c1ccc(Cl)cc1,7.43%,
CCOC(=O)c1oc2ccccc2c1NC(=O)c1cc(OC)cc(OC)c1,,25.1 µM (active)
Cc1ccc(C)c(NC(=O)NCc2ccc(Cl)cc2)c1,,1.58 µM (active)
COc1ccc(CCNC(=O)COC(=O)c2cnc(C)cn2)cc1,-61.1%,
COCC(=O)N1CCC2(CC1)CN(C(=O)Nc1cccc(F)c1)C2,-7.41%,
CCCCNC(=S)NNC(=O)c1sccc1C,,0.794 µM (active)
Cn1cccc1C(=O)N1CCC[C@@]2(CCN(Cc3nccs3)C2)C1,-8.84%,
Oc1cc(O)cc(/C=C\c2ccc(O)c(O)c2)c1,-27.7%,
CC(C)(C)N1C(=O)[C@H]2[C@@H]3[C@H](O)[C@H](O)CC(=O)[C@H]3CC[C@H]2C1=O,-4.03% [at 11.4 µM],
CSc1cccc(NC(=O)OC2CCCCCCCCCCC2)c1,-41.3% [at 11.4 µM],
CCCN(CCC)C[C@@H]1CCCCN1CCNC(=O)N1c2ccccc2C(=O)Nc2cccnc21,,7.94 µM (active)
CC(C)C(=O)Nc1ccc(Sc2ccc(F)cc2)cc1,,7.94 µM (active)
Cc1cc(NC(=O)CSc2ccc3nnc(-c4ccc(F)cc4)n3n2)no1,-26.1%,
NC(=O)CN1CCOCCOCCOCCOCCOCC1,33.6%,
COc1cc(C(=O)NCCC(C)C)c([N+](=O)[O-])cc1OC,-5.49%,
COc1ccc(C)cc1NC(=O)CN1CCN(S(=O)(=O)c2ccc(F)cc2)CC1,,2.82 µM (active)
O=c1onc2n1-c1cc(Br)ccc1OC2,5.02%,
CN1CCN(NC(=O)c2ccccc2F)CC1,2.59%,
Cn1cccc1C(=O)N1CCC[C@@]2(CCN(Cc3ccc(C#N)cc3)C2)C1,11.3%,
Fc1ccc(CSc2ncnc3sc4c(c23)CCCC4)cc1,,0.891 µM (active)

Compound,"activity, negative = inhibition",AC50
COc1cc(CC(=O)O)ccc1O,21.8%,
CC(=O)OC[C@@H]1O[C@@H](O/N=C2/C[C@@H](O)[C@@H](O)[C@@H]3[C@H]4C(=O)N(c5ccc(F)cc5F)C(=O)[C@@H]4CC[C@@H]23)[C@H](OC(C)=O)[C@H](OC(C)=O)[C@@H]1OC(C)=O,51.5% [at 11.4 µM],
C[C@H](N)C(=O)OC(C)(C)Cc1ccc(Cl)cc1,,3.98 µM (active)
C[C@@H]1CCCC(CC(=O)O)(CC(=O)O)C1,9.85% [at 11.4 µM],
COC(=O)c1nnn(Cc2ccccc2)c1N,3.49%,
O=C(O)c1cc(=O)cc(C(=O)O)[nH]1,14.5%,
CN(Cc1ccco1)c1ncncc1-c1ccccc1C(F)(F)F,,3.98 µM (active)
Cc1nc(NS(=O)(=O)c2ccccc2C)c2c3c(sc2n1)CCC3,,8.91 µM (active)
Cc1cc(NC(=O)C2C3C(=O)N(Cc4ccc(Cl)cc4)C(C(=O)NC(C)(C)C)C34C=CC2(C)O4)no1 (centres undefined),-3.6%,
Nc1nc(N)c2[nH]cnc2n1 (tested in a mixture with another compound),6.99% [at 11.4 µM],
COc1ccccc1CCn1c(=O)c(-c2cn(C)c3ccccc23)nc2cncnc21,,0.316 µM (active)
C/C(=N\NC(=O)c1cccc(Cl)c1)c1cccc(NC(=O)C(C)C)c1,13.8%,
O=c1[nH]c2ccccc2n1CCCN1CCN(C(c2ccccc2)c2ccccc2)CC1,-46.5%,
COc1ccccc1C(=O)O/N=C1/CCCc2c1ccc(OC)c2[N+](=O)[O-],,0.631 µM (active)
OC[C@@H](O)CNc1ncnc2ccccc12,1.02% [at 11.4 µM],
COc1ccc(-n2cnnc2)cc1,-18.6%,
CCCSc1nc(NCc2ccco2)c2c3c(sc2n1)COC(C)(C)C3,,7.08 µM (active)
CSc1nc(N)c2ncn([C@@H]3O[C@@H](COP(=O)(O)OP(=O)(O)O)[C@@H](O)[C@H]3O)c2n1,-4.53%,
COc1cccc(=O)c2c(C)n(-c3cc(C)cc(C)c3)c(C)c12,,1 µM (active)
CC(C)NC(=O)CC(=O)N/N=C/c1ccc(F)cc1,23%,
O=[N+]([O-])c1cccc(-c2nc(-c3cccs3)c(-c3cccs3)[nH]2)c1,,3.16 µM (active)
CCOC(=O)Cn1c(-c2ccccc2)nc2ccccc2c1=O,,7.08 µM (active)
